beta cell repl: inducers of MIN6 beta-cell proliferation, primary screen, ATP luminescence, uHTS; MIN6 cells proliferation, ATPlite luminescence, 48 h; cells starved in 0.2% serum; 100% = growth in 10% serum; proliferation, % at 10 µM; actives 0.29% (n = 330,000); AID 2380, 2010;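 active = compounds whose signal lies at least 3.5 SD above the mean of all wells on their plate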;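 also: 0% = DMSO-treated cells in low-serum medium and 100% = 10% serum control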
H9c2 TAG inh: inhibitors of triacylglycerol accumulation, primary screen, cell-based, uHTS, fluorescence, H9c2 | H9c2 cells, Nile Red lipid (TAG) fluorescence; cells loaded with 200 µM oleic acid | inhibition, % at 12.5 µM | actives 0.66% (n = 230,000);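 active = pattern-corrected inhibition of lipid staining of at least 50% with the nuclear-stain viability signal not falling by more than 50%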;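 also: 0% = DMSO wells and 100% = triacsin C control wells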
hiPSC survival: enhancers of single-cell hiPSC survival, primary screen, ATPlite luminescence | survival enhancement, % at 20 µM | AID 602274, 2012 | 100% = ROCK inhibitor wells, 0% = DMSO | actives 0.044% (n = 360,000); in the data active = survival enhancement above about 18%;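 also: cells exposed to compounds for 16 hours before the ATP read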
H9c2 TAG conf: triacylglycerol accumulation inhibitors, retest, confirmation, cell-based, single concentration, Nile Red fluorescence, H9c2. H9c2 lipid accumulation; cells loaded with 200 µM oleic acid. inhibition, % at 12.5 µM. shares compounds with H9c2 TAG inh. actives 71% (n = 990);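 active = mean inhibition across replicates of 40% or more; inactive = mean inhibition below 40%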;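 also: plate controls were DMSO only wells for no effect and Triacsin C treated wells for full effect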
Numbers without * were called inactive; x = no result given. Sampled rows, rich in hits. Any-hit rate of the full collection: about 0.71%.

SMILES	beta cell repl	H9c2 TAG inh	hiPSC survival	H9c2 TAG conf
Oc1ccc(C[C@H]2CNC(=S)N2CC2CCCN2C[C@H](Cc2ccc(O)cc2)N2C[C@H](Cc3ccc(O)cc3)N(CC3CCCCCC3)C2=S)cc1 (stereo partly specified)	x	76*	5	72*
CCCCNc1c(-c2ccc(-c3ccc(C(C)=O)cc3)c(OC)c2)nc2cc(C)ccn12	-6	58*	2	41*
COc1ccc2[nH]c3c(c2c1)CCN1C(=O)C(CC(=O)NC/C=C(\C)CCC=C(C)C)C[C@H](C(=O)N(C(C)C)C(C)C)[C@@]31C (stereo partly specified)	x	55*	-1	55*
CCOc1ccc(C2=Nc3ccccc3C(c3ccc(N4CCOCC4)cc3)=NN2)cc1	-4	73*	0	53*
Cc1nc2ccc(Cl)cc2c(-c2ccccc2)c1C(=O)N(C)C	-3	x	0	x
CCN(CC(=O)Nc1c(F)cccc1F)C(=O)C1(c2ccccc2)CC1	1	-11	0	x
CCN1CCN(C(=O)/C(C#N)=C/c2ccc(OC(F)F)cc2)CC1	-1	-9	0	x
CC1(C(=O)NCc2ccco2)Cc2c(-c3cccc(C(F)(F)F)c3)ccnc2O1 (stereo unspecified)	x	54*	-2	46*
CC1CN(C2CCCCC2)C(=O)NC1=O (stereo unspecified)	x	-8	3	x
COc1ccc(CN2C(=O)C(CC(=O)NCC3CCCCC3)CC(C(=O)N(C(C)C)C(C)C)=C2C)cc1 (stereo unspecified)	x	8	0	x
CC1(C)CC(=O)C2=C(C1)NC(SCC(=O)Nc1ccccc1)=C(C#N)C21CCCCC1	-4	58*	3	31
COc1cc(-c2coc3c(C(=O)NCc4ccncc4)cccc23)ccc1O	x	-5	2	x
CN1CCN(c2nc(-c3ccncc3)nc3ccccc23)CC1	1	24	14	x
CCCNC(=O)C1(C)CCN(C(=O)c2cccnc2Oc2ccccc2)C1 (stereo unspecified)	x	-1	0	x
CCOC(=O)[C@]12CCCC=C1N(Cc1cccc3ccccc13)C(=O)[C@H](CC(=O)NCCCCc1ccccc1)C2	x	x	0	x
O=C1N=C(N2CCOCC2)S/C1=C/c1ccc(-c2ccc(F)cc2)o1	-3	66*	1	42*
